# Source: PubChem BioAssay AID1851 (National Center for Advancing Translational Sciences (NCATS), 2009)
# Values joined by “and” are separate entries in the source; they are usually repeats but may differ in a detail not shown here. Identical values can stand only once. The whole screen tested about 16,000 compounds, of which about 2,600 (16%) were called active. Another 20% or so got no clear call; they are omitted. Calls come from the whole dose curve; as a rule, active = well fitted curve in the direction sought with a large enough effect; inconclusive = small, poorly fitted or top-dose-only effect, or effect the other way; inactive = no such curve, though single readings can be large or run the other way. Not all results are given here.
# Target: Cytochrome P450 2D6 (Homo sapiens) (UniProt P10635)
# Sequence (P10635 whole entry, looked up): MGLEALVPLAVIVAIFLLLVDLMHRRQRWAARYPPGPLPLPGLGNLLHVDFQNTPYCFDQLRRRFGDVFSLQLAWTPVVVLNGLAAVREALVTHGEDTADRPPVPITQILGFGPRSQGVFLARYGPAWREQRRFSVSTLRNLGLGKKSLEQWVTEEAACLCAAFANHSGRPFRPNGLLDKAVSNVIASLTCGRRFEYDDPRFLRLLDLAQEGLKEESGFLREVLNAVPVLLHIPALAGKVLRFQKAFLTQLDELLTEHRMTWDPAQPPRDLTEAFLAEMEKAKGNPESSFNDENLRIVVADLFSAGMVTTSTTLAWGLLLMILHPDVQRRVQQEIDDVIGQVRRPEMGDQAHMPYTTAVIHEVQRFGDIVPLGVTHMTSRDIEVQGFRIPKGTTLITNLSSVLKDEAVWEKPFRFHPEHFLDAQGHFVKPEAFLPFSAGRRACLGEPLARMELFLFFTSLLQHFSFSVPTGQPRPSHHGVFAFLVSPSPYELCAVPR
# Assay: Cytochrome panel assay with activity outcomes
# Details: recombinant CYP, pro-luciferin dealkylation, luminescence, p450-cyp2d6; series mostly up to 57.1 µM
# % is set by controls: 0 for no effect and ±100 for the full control effect.
Structure (SMILES),AC50,"activity, negative = inhibition"
COc1ccccc1-c1ccc2ncnc(NCc3cccnc3)c2c1,7.94 µM (active),–
Cc1ccc(/C=N/NC(=O)CSc2nc3ccccc3n2C)s1,7.08 µM (active),–
Cc1cc2nnc(SCCCCN3C(=O)c4ccccc4C3=O)n2c2ccccc12,inactive,–
O=C(C/C=N/OCc1ccc(F)cc1Cl)c1cnc(-c2ccccc2)s1,inactive,–
c1ccc2c(-c3c[nH]c4ccccc34)c3ccccc3nc2c1,10 µM (active),–
COc1cccc(C2=NOC(C(=O)NCc3ccccn3)C2)c1 (centres undefined),inactive,–
O=C1Nc2ccc([N+](=O)[O-])cc2C1(O)N1CCCCCC1 (centres undefined),inactive,–
COc1ncc2nc(-c3cc(F)cc(F)c3)c(=O)n(C[C@H]3CCCO3)c2n1,inactive,–
O=C(CNc1cccc(Cl)c1)c1ccc(Cl)cc1,0.447 µM (active),–
CN(C)c1ccc(/C=C2/C(=O)N(c3ccc([N+](=O)[O-])cc3)N=C2N2CCOCC2)cc1,inactive,–
O=C(Nc1cc(C(F)(F)F)ccc1-n1cncn1)c1ccc(Br)cc1,inactive,–
O=C(NC1CCCC1)c1cnn2c(C(F)(F)F)cc(-c3ccco3)nc12,inactive,–
CCN1CCN(C(=O)N[C@H](C(=O)N[C@@H]2C(=O)N3C(C(=O)O)=C(CSc4nnnn4C)CS[C@@H]23)c2ccc(O)cc2)C(=O)C1=O,–,1.55% [at 25.6 µM] (inactive)
O=C(NNC(=O)c1cc2cc3ccccc3nc2s1)c1cccc(Cl)c1,inactive,–
C[C@H](NC(=O)/C(C#N)=C/c1ccc(O)c(O)c1)c1ccccc1,inactive,–
Cc1ccc(S(=O)(=O)O/N=C2/CCCc3occc32)cc1,inactive,–
CN=C(NC#N)Nc1ccc(C2=NNC(=O)C[C@@H]2C)cc1,inactive,–
CC(=O)[C@@H]1[C@@H]2C(=O)N(C3CCCCC3)C(=O)[C@@H]2C2c3ccccc3C=CN21 (some centres undefined),inactive,–
Cc1noc(C)c1-c1ccc2ncnc(N(C)C)c2c1,inactive,–
NCCCCCCCCCCN,inactive,–
COCCNC(=O)C(c1ccc(C)o1)N(CC1CCCO1)C(=O)Cn1nnc2ccccc21 (centres undefined),inactive,–
COc1ccccc1CNc1cc(-c2ccccc2OC)ncn1,20 µM (active),–

Structure (SMILES),AC50,"activity, negative = inhibition"
COc1ccc(C(=O)Nc2scc(-c3ccc(Cl)cc3Cl)c2C(N)=O)cc1,inactive,–
CCOC(=O)c1sc2nc(CC(=O)OC)nc(NCc3ccc(F)cc3)c2c1C,25.1 µM (active),–
COC(=O)c1ccc(N2CCN(c3ccccc3)CC2)c(NC(=O)C2CC2)c1,inactive,–
Cc1ccc(-n2nnnc2SCC(=O)NNC(=O)c2ccco2)c(C)c1,inactive,–
CN(CC(=O)O)Cc1c(O)c(Cl)cc(Cl)c1Cl,–,8.14% [at 11.4 µM] (inactive)
CNc1ncnc2c1ncn2[C@@H]1O[C@H](CO)[C@@H](O)[C@@H]1O,inactive,–
O=C(NNC(=O)c1ccccc1O)c1ccc(Cl)cc1,2.82 µM (active),–
O=C(N/N=C\c1cn(-c2ccccc2)nc1-c1ccccc1)c1ccc2c(c1)OCO2,inactive,–
COC(=O)c1ccc(NC(=S)NC2CCCCC2)cc1,15.8 µM (active),–
CN1CCN(c2ncc3nc(CCc4ccccc4)c(=O)n(C)c3n2)CC1,inactive,–
C/C=C\C[C@H](C)[C@H](O)[C@H]1C(=O)N[C@@H](CC)C(=O)N(C)CC(=O)N(C)[C@@H](CC(C)C)C(=O)N[C@@H](C(C)C)C(=O)N(C)[C@@H](CC(C)C)C(=O)N[C@@H](C)C(=O)N[C@@H](C)C(=O)N(C)[C@@H](CC(C)C)C(=O)N(C)[C@@H](CC(C)C)C(=O)N(C)[C@@H](C(C)C)C(=O)N1C,inactive,–
CNc1ncc(C(=O)c2ccccc2)s1,inactive,–
CCN1C(=O)C(O)(CC(=O)/C=C/C=C/c2ccccc2)c2ccccc21 (centres undefined),inactive,–
Cn1c(=O)n(CC#N)c2ccccc21,inactive,–
Cc1ccc(C(=O)N2CCN(c3cc(=O)[nH]nc3-c3ccccc3)CC2)cc1,inactive,–
Cc1ccc(NC(=O)CCC(=O)NNC(=O)c2ccco2)cc1C,inactive,–
N#CCCn1c(=O)c(-c2ccccc2)nc2cnc(OCc3ccccc3)nc21,inactive,–
Cc1ccc(NC(=O)CCC(=O)NNC(=O)c2cccs2)c(C)c1,inactive,–
CCCCNc1nc(-c2ccccc2)c(C(=O)OCC)cc1C#N,inactive,–
Cc1cnc(CNc2nc(-c3ccc(C(=O)N(C)C)cc3)nc3ccccc23)cn1,inactive,–
C#C[C@@]1(O)CC[C@@H]2[C@@H]3CCC4=CC(=O)CC[C@@H]4[C@H]3CC[C@]21CC,inactive,–
Cc1ccc(/C=N\Nc2nc3ccc(Cl)cc3[nH]2)o1,3.55 µM (active),–

Structure (SMILES),AC50,"activity, negative = inhibition"
O=C1C[C@@H](O)[C@@H](O)[C@H]2[C@@H]3C(=O)N(Cc4ccccc4)C(=O)[C@@H]3CC[C@H]12,–,-0.874% [at 11.4 µM] (inactive) and 9.9% [at 11.4 µM] (inactive)
CC(C)NNC(=O)c1ccncc1,inactive,–
CN(C(=O)CN(CCO)CC(=O)N(C)C(C)(C)Cc1ccccc1)C(C)(C)Cc1ccccc1,3.16 µM (active),–
O=C(N/N=C/c1ccco1)c1ccccn1,inactive,–
CCOP(=O)(OCC)c1nc(/C=C/c2ccccc2)oc1NCc1ccccc1,inactive,–
CSc1nc(Oc2ccc(=O)[nH]n2)nc(N(C)C)n1,inactive,–
COc1ccc2[nH]cc(CCNc3ncncc3-c3ccccc3CN(C)C)c2c1,10 µM (active),–
COc1ccc(C)cc1NC(=O)CSc1nnc(-c2ccc(OC)c(OC)c2)n1N,inactive,–
O=C(CSc1nnc2sc3ccccc3n12)NCc1ccco1,inactive,–
COc1ccc(Oc2ncc3nc(-c4ccc(Cl)cc4)c(=O)n(C)c3n2)cc1,inactive,–
CCN1C(=O)c2cccc3c(NC(=O)c4cccc(N5C(=O)CCC5=O)c4)ccc1c23,inactive,–
COc1cccc(-c2nccc(NCc3ccccc3)n2)c1,1 µM (active),–
COC(=O)c1c(-c2ccccc2)csc1NC(=O)CSc1ncnc2sc(C)c(C)c12,inactive,–
Cc1ccc2[nH]c(-c3ccccc3)c(CN(C)C)c(=O)c2c1,0.0316 µM (active),–
FC(F)(F)c1nnc2c(Sc3ccc(Cl)cc3)nc3ccccc3n12,inactive,–
O=C(NCC(c1cccnc1)N1CCOCC1)Nc1ccccc1 (centres undefined),inactive,–
Cc1cc(C)c(C#N)c(Oc2ccc(F)cc2)n1,inactive,–
COc1ccc(C(=O)COC(=O)c2ccc(NC(=O)c3ccccc3)cc2)cc1,inactive,–
O=[N+]([O-])c1ccc(N2CCN(CCOc3nonc3-c3ccccc3)CC2)c(Cl)c1,0.112 µM (active),–
COCCn1c(=O)c(-c2cc(F)cc(F)c2)nc2cnc(Oc3ccccc3)nc21,inactive,–
